Mtb bLac sens: beta-lactam sensitization of Mtb H37Rv; actives 0.27% (n = 330,000); M. tuberculosis H37Rv growth with meropenem, percent inhibition; inhibition, % at 25 µM; call rule not given here;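 further: growth measured after seven days incubation then overnight dye step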
CCHF vOTU inh: blocks the CCHF virus ovarian tumor domain protease. CCHFV vOTU protease, Pep-AMC fluorescence. inhibition, % at 11.5 µM. actives 0.55% (n = 370,000); in the data active means inhibition above about 30%
PfHsp40 rescue: rescue of PfHsp40-mediated yeast toxicity; S. cerevisiae expressing PfHsp40, growth rescue, ATP luminescence; growth rescue, % at 12.5 µM; actives 0.68% (n = 340,000); AID 504582; in the data active means growth rescue above about 28%, passing the limit was not always enough;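 further: yeast W303a lacking pdr1 and pdr3 grown in galactose medium; growth measured after three days at 30 °C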
Mtb hypoxia inh: Mtb hypoxia fluorescent reporter inhibition | M. tuberculosis hypoxia-regulated fluorescent reporter, fluorescence | fluorescence inhibition, % (concentration not given with the values) | actives 0.1% (n = 300,000); in the data active means fluorescence inhibition mostly above about 23%, no sharp cut-off; inactive means mostly below about 17%
RecA splice inh: inhibitors of M. tuberculosis RecA intein splicing | AID 2221 | P9WHJ3 | inhibition, % (concentration not given with the values) | cell-free RecA intein splicing, fluorescence | actives 0.75% (n = 290,000); in the data active means inhibition above about 30%
Target sequence (P9WHJ3 whole entry, looked up, canonical isoform): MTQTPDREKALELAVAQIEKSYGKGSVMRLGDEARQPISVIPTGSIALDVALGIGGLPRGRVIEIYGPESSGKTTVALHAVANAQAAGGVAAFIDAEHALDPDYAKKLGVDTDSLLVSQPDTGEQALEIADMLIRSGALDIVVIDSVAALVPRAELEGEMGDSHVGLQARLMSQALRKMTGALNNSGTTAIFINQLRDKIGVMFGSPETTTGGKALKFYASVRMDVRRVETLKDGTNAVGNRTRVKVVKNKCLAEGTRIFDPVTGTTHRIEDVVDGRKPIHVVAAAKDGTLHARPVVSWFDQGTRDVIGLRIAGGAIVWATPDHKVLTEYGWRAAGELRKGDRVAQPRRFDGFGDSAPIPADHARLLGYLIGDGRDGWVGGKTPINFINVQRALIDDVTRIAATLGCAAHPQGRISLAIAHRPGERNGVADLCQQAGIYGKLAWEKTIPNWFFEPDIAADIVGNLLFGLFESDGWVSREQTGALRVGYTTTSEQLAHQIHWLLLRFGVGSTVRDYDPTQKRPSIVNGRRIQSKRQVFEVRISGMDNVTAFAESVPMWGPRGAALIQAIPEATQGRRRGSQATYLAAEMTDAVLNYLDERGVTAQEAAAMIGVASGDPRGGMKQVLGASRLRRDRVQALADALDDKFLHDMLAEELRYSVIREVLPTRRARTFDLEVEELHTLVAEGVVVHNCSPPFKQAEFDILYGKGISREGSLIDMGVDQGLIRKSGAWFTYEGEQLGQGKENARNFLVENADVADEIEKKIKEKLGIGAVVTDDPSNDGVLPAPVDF
A number is an active result. Only some compounds are listed: those with a hit (about 1.7% of all), similar ones and a draw of the others.

`COC(=O)C1=C(c2cccc(OCc3ccccc3)c2)CC2CCC1N2C(=O)NCc1ccc(Br)cc1` (stereo unspecified) gave Mtb hypoxia inh inactive.
For CC(C)CN=Cc1c(O)c([N+](=O)[O-])cc2oc3c(c12)CCCC3 the results were Mtb bLac sens inactive, CCHF vOTU inh inactive, PfHsp40 rescue 484.3, Mtb hypoxia inh inactive and RecA splice inh inactive.
Cc1ccc(-n2ncc3c2CC(C)(C)CC3NC(=O)c2c(C)noc2C)cc1 (stereo unspecified) was read as Mtb bLac sens inactive, CCHF vOTU inh inactive, PfHsp40 rescue 91.0, Mtb hypoxia inh inactive and RecA splice inh inactive.
Screening COC(=O)C1CC2CCC(O)CC2N1Cc1ccccc1OS(=O)(=O)c1ccc(C)cc1 (stereo unspecified) returned Mtb hypoxia inh inactive.
`CC(C)c1ccc(C=c2sc3nc(-c4ccncc4)nn3c2=O)cc1` gave Mtb hypoxia inh inactive.
Screening O=C(Nc1ccccc1)c1ccc(Br)c(S(=O)(=O)Nc2ccccn2)c1 returned Mtb bLac sens inactive, CCHF vOTU inh inactive, PfHsp40 rescue 48, Mtb hypoxia inh inactive and RecA splice inh inactive.
O=C(COC(=O)Cc1ccc(Cl)cc1)NCc1cccs1 was read as Mtb bLac sens inactive, CCHF vOTU inh inactive, PfHsp40 rescue inactive and Mtb hypoxia inh 28.6.
Screening COc1cc(C(=O)Nc2cc(S(=O)(=O)N3CCOCC3)ccc2N2CCOCC2)ccc1OC(F)F returned CCHF vOTU inh inactive, PfHsp40 rescue inactive and Mtb hypoxia inh 23.4.
COc1cccc(C=C2SC(=S)NC2=O)c1 was read as CCHF vOTU inh inactive and PfHsp40 rescue inactive.
Screening S=C1SCN(Cc2cccnc2)CN1Cc1cccnc1 returned Mtb bLac sens inactive, CCHF vOTU inh inactive, PfHsp40 rescue 309.2 and RecA splice inh inactive.
`Cc1ccc(C(=O)Oc2ccc([N+](=O)[O-])cc2)cc1S(=O)(=O)N1CCCCCC1` gave Mtb bLac sens inactive, CCHF vOTU inh inactive, PfHsp40 rescue inactive, Mtb hypoxia inh inactive and RecA splice inh 30.
`S=C(NCc1ccccc1)NC1CCCc2ccccc21` (stereo unspecified) gave Mtb bLac sens inactive, CCHF vOTU inh inactive, PfHsp40 rescue 36, Mtb hypoxia inh inactive and RecA splice inh inactive.
`Cc1ccsc1C1C(C#N)=C(N)Oc2n[nH]c(C)c21` (stereo unspecified) gave Mtb bLac sens inactive, CCHF vOTU inh inactive, PfHsp40 rescue inactive, Mtb hypoxia inh inactive and RecA splice inh inactive.
`Cc1ccc(-c2ccc(/C=N\n3cnnc3)o2)c(Br)c1` gave Mtb bLac sens inactive, CCHF vOTU inh inactive, PfHsp40 rescue inactive and RecA splice inh inactive.
Screening CCCCNc1c(-c2ccc(OC)c(SC(C)CC)c2)nc2cnccn12 (stereo unspecified) returned CCHF vOTU inh inactive and PfHsp40 rescue inactive.
`O=C(CNC(=O)c1cccc(Cl)c1)Nc1ccc(Br)cc1C(=O)c1ccccc1` gave Mtb bLac sens inactive, CCHF vOTU inh inactive, PfHsp40 rescue 35.6, Mtb hypoxia inh inactive and RecA splice inh inactive.
For COc1ccc(CSCCNC(=S)Nc2ccccc2)cc1Cl the results were Mtb bLac sens inactive, CCHF vOTU inh inactive, PfHsp40 rescue 45, Mtb hypoxia inh inactive and RecA splice inh inactive.
Screening CCC(C)C(=O)OC1CCC=C2C=CC(C)C(CCC3CC(O)CC(=O)O3)C21 (stereo unspecified) returned CCHF vOTU inh inactive, PfHsp40 rescue inactive and Mtb hypoxia inh inactive.
Screening CC(NC(=O)c1ccc(F)cc1)c1ccccc1 (stereo unspecified) returned Mtb bLac sens inactive, CCHF vOTU inh inactive, PfHsp40 rescue inactive, Mtb hypoxia inh 55.8 and RecA splice inh inactive.
Screening CC1CCc2c(N3CCC(O)CC3)c(F)cc3c(=O)c(C(=O)O)cn1c23 (stereo unspecified) returned Mtb bLac sens inactive, CCHF vOTU inh inactive and PfHsp40 rescue inactive.
For CC1CN(C(C)CO)C(=O)c2cccc(NC(=O)C3CCCCC3)c2OC1CN(C)C(=O)Nc1ccccc1 (stereo unspecified) the results were Mtb hypoxia inh inactive.
COc1cc(C(=O)OC2C[C@H]3CC[C@@H](C2)N3C)ccc1O (stereo partly specified) was read as Mtb bLac sens inactive, CCHF vOTU inh inactive, PfHsp40 rescue inactive, Mtb hypoxia inh inactive and RecA splice inh inactive.
`CN(C)c1nc(SCc2ccc(Cl)cc2)nc2c1CCCC2` gave Mtb bLac sens inactive, CCHF vOTU inh inactive, PfHsp40 rescue 220.3, Mtb hypoxia inh inactive and RecA splice inh inactive.
For CC(=NNC(=O)c1ccc(N2CCCC2=O)cc1)c1ccccc1 the results were Mtb hypoxia inh inactive.
COc1ccc(NS(=O)(=O)c2ccc(N3CCOCC3)c(N)c2)cc1 was read as Mtb bLac sens inactive, CCHF vOTU inh inactive, PfHsp40 rescue inactive and Mtb hypoxia inh 29.
Screening O=C(Nc1ccc(Cl)cc1)NC1CCCCC1Cc1ccco1 (stereo unspecified) returned Mtb bLac sens inactive, CCHF vOTU inh inactive, PfHsp40 rescue 226, Mtb hypoxia inh inactive and RecA splice inh inactive.

Source: PubChem
